Data reported in PubChem BioAssay AID1159580 (chemical genetic matrix, 2015).
Several values for one entry are separate records, joined by “and”; a condition that tells them apart may be missing. Equal entries are not always repeated. Out of some 5,500 compounds screened, about 2,000 (36%) were called active. Not shown: some 18% with an inconclusive outcome. Cut-off read from the data, not from the text of the source: active = normalized growth mostly below about 0.91 (no sharp cut-off); inconclusive = no clear call, values can overlap the other calls; inactive = mostly above about 0.92. The list shows a part of the results.

Test: chemical genetic growth profiling, strain panel (AID 1159580);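 note: tested at 20 µM; growth read once vehicle control cultures reached saturation at 30 °C; 1 = growth at the plate median or of vehicle wells; lower values mean less growth of the strain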
Conditions: S. cerevisiae deletion strains, growth OD

Measured: normalized growth

C=Cc1c2[nH]c(c1C)C=c1[nH]c(c(C)c1C=C)=CC1N=C(C=c3[nH]c(c(C)c3CCC(=O)O)=C2)C(CCC(=O)O)=C1C (configuration not stated)
inactive: locus YAL013W, strain DEP1, hits give low values 0.975 | locus YAL021C, strain ccr4, hits give low values 0.954 | locus YAL026C, strain drs2, hits give low values 1.02 | locus YAL030W, strain snc1, hits give low values 1.03 | locus YBL061C, strain skt5, hits give low values 1.02 | locus YBR009C, strain hhf1, hits give low values 1.02 | locus YBR021W, strain FUR4, hits give low values 1.01 | locus YBR023C, strain chs3, hits give low values 1.01 | locus YBR171W, strain sec66, hits give low values 1.08 | locus YBR229C, strain ROT2, hits give low values 0.961 | locus YBR231C, strain swc5, hits give low values 1.02 | locus YBR279W, strain paf1, hits give low values 1.01 | locus YCL011C, strain gbp2, hits give low values 1.05 | locus YCL016C, strain dcc1, hits give low values 1 | locus YCL029C, strain bik1, hits give low values 0.979 | locus YCL061C, strain MRC1, hits give low values 1.03 | locus YCL069W, strain vba3, hits give low values 1.02 | locus YCR088W, strain abp1, hits give low values 1.04 | locus YDL005C, strain med2, hits give low values 1.01 | locus YDL035C, strain GPR1, hits give low values 0.975 | locus YDL040C, strain nat1, hits give low values 0.993 | locus YDL074C, strain BRE1, hits give low values 0.988 | locus YDL101C, strain DUN1, hits give low values 0.981 | locus YDL134C, strain PPH21, hits give low values 0.988 | locus YDL185W, strain tfp1, hits give low values 0.983 | locus YDL192W, strain arf1, hits give low values 0.976 | locus YDR001C, strain nth1, hits give low values 1.03 | locus YDR069C, strain doa4, hits give low values 1.06 | locus YDR101C, strain arx1, hits give low values 0.987 | locus YDR137W, strain rgp1, hits give low values 1 | locus YDR150W, strain NUM1, hits give low values 0.973 | locus YDR159W, strain sac3, hits give low values 1.03 | locus YDR162C, strain NBP2, hits give low values 0.96 | locus YDR195W, strain ref2 1.03 | locus YDR297W, strain sur2, hits give low values 1.01 | locus YDR318W, strain mcm21, hits give low values 0.989 | locus YDR334W, strain swr1, hits give low values 1.04 | locus YDR335W, strain msn5, hits give low values 1.01 | locus YDR388W, hits give low values 0.999 | locus YDR392W, strain spt3, hits give low values 0.909 | locus YDR502C, strain sam2, hits give low values 0.952 | locus YEL003W, strain gim4, hits give low values 1.05 | locus YEL037C, strain rad23, hits give low values 1.02 | locus YEL061C, strain CIN8 (second series), hits give low values 1.02 | locus YEL061C, strain CIN8, hits give low values 0.986 | locus YER015W, strain faa2, hits give low values 1.04 | locus YER016W, strain bim1, hits give low values 1.02 | locus YER110C, hits give low values 0.972 | locus YER111C, strain swi4, hits give low values 1.03 | locus YER155C, strain BEM2 (second series), hits give low values 1.07 | locus YER155C, strain BEM2, hits give low values 1 | locus YER167W, strain BCK2, hits give low values 0.982 | locus YFR010W, strain ubp6, hits give low values 1.04 | locus YGL078C, strain dbp3, hits give low values 1.02 | locus YGL086W, strain mad1, hits give low values 0.938 | locus YGL167C, strain pmr1, hits give low values 1.02 | locus YGL173C, strain kem1, hits give low values 1.02 | locus YGL227W, strain vid30, hits give low values 1.05 | locus YGL240W, strain doc1, hits give low values 0.977 | locus YGL248W, strain PDE1, hits give low values 0.995 | locus YGL253W, strain hxk2, hits give low values 0.988 | locus YGR078C, strain PAC10, hits give low values 0.994 | locus YGR135W, strain pre9, hits give low values 0.961 | locus YGR229C, strain SMI1, hits give low values 0.923 | locus YGR252W, strain gcn5, hits give low values 1.05 | locus YHR013C, strain ard1, hits give low values 0.975 | locus YHR027C, strain rpn1, hits give low values 1.06 | locus YHR030C, strain SLT2, hits give low values 1 and 1.03 | locus YHR079C, strain IRE1 (second series), hits give low values 0.99 | locus YHR079C, strain IRE1, hits give low values 1.07 | locus YHR094C, strain hxt1, hits give low values 0.996 | locus YHR129C, strain ARP1, hits give low values 0.995 | locus YHR142W, strain chs7, hits give low values 0.975 | locus YHR200W, strain rpn10, hits give low values 0.97 | locus YIL066C, strain RNR3, hits give low values 0.982 | locus YIL073C, strain SPO22, hits give low values 1.01 | locus YIL125W, strain kgd1, hits give low values 1.02 | locus YIR030C, strain dcg1, hits give low values 0.986 | locus YJL092W, strain hpr5, hits give low values 1.02 | locus YJL095W, strain BCK1 (second series), hits give low values 1.02 | locus YJL095W, strain BCK1, hits give low values 1.02 and 1.01 | locus YJL115W, strain asf1, hits give low values 1.02 | locus YJL129C, strain trk1, hits give low values 1.04 | locus YJL134W, strain LCB3, hits give low values 0.988 | locus YJL154C, strain vps35, hits give low values 1.02 | locus YJL164C, strain tpk1, hits give low values 0.968 | locus YJL166W, strain qcr8, hits give low values 0.945 | locus YJL168C, strain set2, hits give low values 0.996 | locus YJL187C, strain SWE1 (second series), hits give low values 1 | locus YJL187C, strain SWE1, hits give low values 1 | locus YJR043C, strain POL32, hits give low values 0.962 | locus YJR066W, strain TOR1, hits give low values 0.995
